Source: PubChem BioAssay AID1159580 (chemical genetic matrix, 2015)
Several values for one entry are separate records, joined by “and”; a condition that tells them apart may be missing. Identical values can stand only once. Screen size: about 5,500 compounds; about 2,000 (36%) were called active. Inconclusive results (about 18%) are left out. Cut-off read from the data, not from the text of the source: active = normalized growth mostly below about 0.91 (no sharp cut-off); inconclusive = no clear call, values can overlap the other calls; inactive = mostly above about 0.92. This is one part of the list.

Experiment: chemical genetic growth profiling, strain panel (AID 1159580);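 note: tested at 20 µM; growth read once vehicle control cultures reached saturation at 30 °C; 1 = growth at the plate median or of vehicle wells; lower values mean less growth of the strain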
Details: S. cerevisiae deletion strains, growth OD

Measured: normalized growth

CC[N+]1(C)CCCC(OC(=O)C(O)(c2ccccc2)c2ccccc2)C1 (stereo not given)
inactive: locus YAL013W, strain DEP1, stronger effect = lower value 1.01 | locus YAL021C, strain ccr4, stronger effect = lower value 1.01 | locus YAL026C, strain drs2, stronger effect = lower value 1.03 | locus YAL030W, strain snc1, stronger effect = lower value 1.02 | locus YBL061C, strain skt5, stronger effect = lower value 1.03 | locus YBR009C, strain hhf1, stronger effect = lower value 1.02 | locus YBR021W, strain FUR4, stronger effect = lower value 1.02 | locus YBR023C, strain chs3, stronger effect = lower value 1.02 | locus YBR171W, strain sec66, stronger effect = lower value 1.03 | locus YBR229C, strain ROT2, stronger effect = lower value 1.01 | locus YBR231C, strain swc5, stronger effect = lower value 1.03 | locus YBR279W, strain paf1, stronger effect = lower value 1.02 | locus YCL011C, strain gbp2, stronger effect = lower value 1.03 | locus YCL016C, strain dcc1, stronger effect = lower value 1.01 | locus YCL029C, strain bik1, stronger effect = lower value 1.02 | locus YCL061C, strain MRC1, stronger effect = lower value 1.02 | locus YCL069W, strain vba3, stronger effect = lower value 1.03 | locus YCR088W, strain abp1, stronger effect = lower value 1.02 | locus YDL005C, strain med2, stronger effect = lower value 1.03 | locus YDL035C, strain GPR1, stronger effect = lower value 1.02 | locus YDL040C, strain nat1, stronger effect = lower value 1.01 | locus YDL074C, strain BRE1, stronger effect = lower value 1 | locus YDL101C, strain DUN1, stronger effect = lower value 1.01 | locus YDL134C, strain PPH21, stronger effect = lower value 1.02 | locus YDL185W, strain tfp1, stronger effect = lower value 1.01 | locus YDL192W, strain arf1, stronger effect = lower value 1.02 | locus YDR001C, strain nth1, stronger effect = lower value 1.02 | locus YDR069C, strain doa4, stronger effect = lower value 1.03 | locus YDR101C, strain arx1, stronger effect = lower value 1.02 | locus YDR137W, strain rgp1, stronger effect = lower value 1.07 | locus YDR159W, strain sac3, stronger effect = lower value 1 | locus YDR162C, strain NBP2, stronger effect = lower value 1.01 | locus YDR195W, strain ref2 1.01 | locus YDR297W, strain sur2, stronger effect = lower value 1.02 | locus YDR318W, strain mcm21, stronger effect = lower value 1 | locus YDR334W, strain swr1, stronger effect = lower value 1.03 | locus YDR335W, strain msn5, stronger effect = lower value 1.03 | locus YDR388W, stronger effect = lower value 1.02 | locus YDR392W, strain spt3, stronger effect = lower value 0.931 | locus YDR502C, strain sam2, stronger effect = lower value 1.01 | locus YEL003W, strain gim4, stronger effect = lower value 1.02 | locus YEL037C, strain rad23, stronger effect = lower value 1.02 | locus YEL061C, strain CIN8 (second series), stronger effect = lower value 1.02 | locus YEL061C, strain CIN8, stronger effect = lower value 1.01 | locus YER015W, strain faa2, stronger effect = lower value 1.02 | locus YER016W, strain bim1, stronger effect = lower value 1.02 | locus YER110C, stronger effect = lower value 1.02 | locus YER111C, strain swi4, stronger effect = lower value 1.03 | locus YER155C, strain BEM2 (second series), stronger effect = lower value 1.01 | locus YER155C, strain BEM2, stronger effect = lower value 1 | locus YER167W, strain BCK2, stronger effect = lower value 1.01 | locus YFR010W, strain ubp6, stronger effect = lower value 1.03 | locus YGL078C, strain dbp3, stronger effect = lower value 1.02 | locus YGL086W, strain mad1, stronger effect = lower value 1 | locus YGL167C, strain pmr1, stronger effect = lower value 1.03 | locus YGL173C, strain kem1, stronger effect = lower value 1.04 | locus YGL227W, strain vid30, stronger effect = lower value 1.03 | locus YGL240W, strain doc1, stronger effect = lower value 1.03 | locus YGL248W, strain PDE1, stronger effect = lower value 1 | locus YGL253W, strain hxk2, stronger effect = lower value 1.03 | locus YGR078C, strain PAC10, stronger effect = lower value 1 | locus YGR135W, strain pre9, stronger effect = lower value 1.02 | locus YGR229C, strain SMI1, stronger effect = lower value 1.01 | locus YGR252W, strain gcn5, stronger effect = lower value 1 | locus YHR013C, strain ard1, stronger effect = lower value 1.04 | locus YHR027C, strain rpn1, stronger effect = lower value 1.02 | locus YHR030C, strain SLT2, stronger effect = lower value 1.01 and 1.02 | locus YHR079C, strain IRE1 (second series), stronger effect = lower value 1.01 | locus YHR079C, strain IRE1, stronger effect = lower value 1.03 | locus YHR094C, strain hxt1, stronger effect = lower value 1.01 | locus YHR129C, strain ARP1, stronger effect = lower value 0.999 | locus YHR142W, strain chs7, stronger effect = lower value 1.03 | locus YHR200W, strain rpn10, stronger effect = lower value 1.01 | locus YIL066C, strain RNR3, stronger effect = lower value 1.02 | locus YIL073C, strain SPO22, stronger effect = lower value 1.07 | locus YIL125W, strain kgd1, stronger effect = lower value 1 | locus YIR030C, strain dcg1, stronger effect = lower value 1.01 | locus YJL092W, strain hpr5, stronger effect = lower value 1.02 | locus YJL095W, strain BCK1 (second series), stronger effect = lower value 1.01 | locus YJL095W, strain BCK1, stronger effect = lower value 0.998 and 1.03 | locus YJL115W, strain asf1, stronger effect = lower value 1.03 | locus YJL129C, strain trk1, stronger effect = lower value 1.04 | locus YJL134W, strain LCB3, stronger effect = lower value 1 | locus YJL154C, strain vps35, stronger effect = lower value 1.02 | locus YJL164C, strain tpk1, stronger effect = lower value 1.01 | locus YJL166W, strain qcr8, stronger effect = lower value 1.03 | locus YJL168C, strain set2, stronger effect = lower value 1.01 | locus YJL187C, strain SWE1 (second series), stronger effect = lower value 1.01 | locus YJL187C, strain SWE1, stronger effect = lower value 1.02 | locus YJR043C, strain POL32, stronger effect = lower value 1.04
